Among the test systems are SR leukemia; RPMI-8226 leukemia; OVCAR-8 ovarian; OVCAR-5 ovarian; OVCAR-4 ovarian; SK-OV-3 ovarian; IGROV1 ovarian; OVCAR-3 ovarian; HS 578T breast; NCI/ADR-RES ovarian; T-47D breast; BT-549 breast; MDA-MB-435 melanoma; SW-620 colon; MCF7 breast; HCT-116 colon; HCC-2998 colon; KM12 colon.
Common to all, as to assay: NCI-60 one-dose screen, 48 h (100 = growth as untreated, 0 = no growth, -100 = all killed)
Details in all cases: 10 µM unless noted

Values joined by “and” are separate entries in the source; they are usually repeats but may differ in a detail not shown here. Equal values may be shown once. This is part of a sample that, as a whole, favours compounds with a hit. Of some 83,000 tested, about 20% had one in any assay.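 48-hour exposure, single concentration, 96-well plates; percent growth endpoint where 0 means no net growth. Active: below 10.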 Active and inactive are the calls of the source.

For the molecule `CN1CCN(c2ccc3nc(-c4c(N)c5c(F)cccc5[nH]c4=O)[nH]c3c2)CC1`, the growth in the experiment with SR leukemia is -11.8% (active) and 1.99% (active); in the experiment with RPMI-8226 leukemia, 47.5% (inactive) and 53.7% (inactive); in the experiment on OVCAR-8 ovarian, 35.4% (inactive) and 28.2% (inactive); in the experiment on OVCAR-5 ovarian, 56.1% (inactive) and 61.3% (inactive); with OVCAR-4 ovarian, 64.7% (inactive) and 53.9% (inactive); in the experiment on SK-OV-3 ovarian, 1.69% (active) and 24.6% (inactive). In addition, the growth in the experiment with IGROV1 ovarian was 13.9% (inactive) and 13.5% (inactive); in the experiment with OVCAR-3 ovarian it was 53.5% (inactive) and 48.2% (inactive); in the experiment on HS 578T breast, 2.57% (active); in the experiment on NCI/ADR-RES ovarian it was 41% (inactive) and 47% (inactive); with T-47D breast it was 71.6% (inactive) and 64.4% (inactive); with BT-549 breast, -66% (active) and 49.3% (inactive). In addition, the growth was 26.6% (inactive) and 16.1% (inactive) in the experiment on MDA-MB-435 melanoma; 14.3% (inactive) and 15.8% (inactive) with SW-620 colon; 14.8% (inactive) and 14.7% (inactive) in the experiment with MCF7 breast; 19.1% (inactive) and 3.86% (active) in the experiment on HCT-116 colon; 38.2% (inactive) and 44.8% (inactive) in the experiment with HCC-2998 colon; 12.8% (inactive) and 13.7% (inactive) in the experiment on KM12 colon.
For `CO/N=C/C=C\C(=O)N/C=C/C[C@H]1/C=C/[C@H](O)/C=C\C=C\c2cccc(O)c2C(=O)O1`, the growth is 6.08% (active) and 20.5% (inactive) with SR leukemia; 12.8% (inactive) and 11.6% (inactive) in the experiment with RPMI-8226 leukemia; 27.5% (inactive) and 29.7% (inactive) with OVCAR-8 ovarian; 39.5% (inactive) and 44.7% (inactive) with OVCAR-5 ovarian; 72% (inactive) and 69.4% (inactive) in the experiment on OVCAR-4 ovarian; 49.6% (inactive) and 35% (inactive) with SK-OV-3 ovarian. Also, the growth in the experiment on IGROV1 ovarian is 36.5% (inactive) and 40.3% (inactive); in the experiment with OVCAR-3 ovarian, 60.9% (inactive) and 36.3% (inactive); in the experiment on HS 578T breast it was 50.9% (inactive) and 57.1% (inactive); with NCI/ADR-RES ovarian, 44.4% (inactive) and 32.6% (inactive); in the experiment on T-47D breast it was 16.4% (inactive) and 17.4% (inactive); in the experiment on BT-549 breast it was 31.6% (inactive) and 46.9% (inactive). In addition, the growth in the experiment on MDA-MB-435 melanoma is 6.42% (active) and -15.8% (active); in the experiment on SW-620 colon, 17.5% (inactive) and 8.83% (active); in the experiment on MCF7 breast it was 35.6% (inactive) and 26.1% (inactive); in the experiment with HCT-116 colon it was 21.3% (inactive) and 14.9% (inactive); with HCC-2998 colon, 59.3% (inactive) and 29.1% (inactive); with KM12 colon, 34.3% (inactive) and 20.8% (inactive).
For the molecule `COc1ccc(S(=O)(=O)N2CCOCC2)cc1NC(=O)c1[nH]c(C)c2c1CCCCC2=O`, the growth in the experiment with SR leukemia was 113% (inactive) and 64.4% (inactive); with RPMI-8226 leukemia, 104% (inactive) and 21.5% (inactive); with OVCAR-8 ovarian, 99.6% (inactive) and 61.7% (inactive); in the experiment with OVCAR-5 ovarian, 102% (inactive) and 66.8% (inactive); with OVCAR-4 ovarian, 114% (inactive) and 59.2% (inactive); with SK-OV-3 ovarian it was 103% (inactive). Also, the growth is 108% (inactive) and 47.1% (inactive) with IGROV1 ovarian; 111% (inactive) and 68% (inactive) in the experiment on OVCAR-3 ovarian; 91.8% (inactive) and 23.1% (inactive) in the experiment on HS 578T breast; 107% (inactive) and 79.1% (inactive) in the experiment with NCI/ADR-RES ovarian; 107% (inactive) and 42% (inactive) in the experiment with T-47D breast; 116% (inactive) and 102% (inactive) with BT-549 breast. In addition, the growth in the experiment with MDA-MB-435 melanoma was 105% (inactive) and 35.8% (inactive); with SW-620 colon it was 103% (inactive) and 67.5% (inactive); in the experiment with MCF7 breast it was 91.1% (inactive) and 27.6% (inactive); with HCT-116 colon, 109% (inactive) and 101% (inactive); with HCC-2998 colon, 102% (inactive) and 69.8% (inactive); in the experiment on KM12 colon, 110% (inactive) and 65% (inactive).
Take `C1CCCCNCCC1`: the growth in the experiment on SR leukemia is 110% (inactive); in the experiment with RPMI-8226 leukemia, 99.5% (inactive); in the experiment with OVCAR-8 ovarian, 110% (inactive); in the experiment on OVCAR-5 ovarian, 106% (inactive); in the experiment on OVCAR-4 ovarian, 109% (inactive); with SK-OV-3 ovarian, 117% (inactive). Moreover, the growth with IGROV1 ovarian was 140% (inactive); in the experiment with OVCAR-3 ovarian, 112% (inactive); in the experiment on HS 578T breast, 110% (inactive); in the experiment with NCI/ADR-RES ovarian it was 127% (inactive); with T-47D breast, 101% (inactive); in the experiment on BT-549 breast, 114% (inactive). Besides, the growth with MDA-MB-435 melanoma was 94.6% (inactive); with MCF7 breast, 101% (inactive); with HCT-116 colon, 107% (inactive); in the experiment with HCC-2998 colon, 112% (inactive); in the experiment on KM12 colon, 115% (inactive).
Regarding `Oc1c(Cl)cc(Cl)cc1Sc1cc(Cl)cc(Cl)c1O`, the growth was 42.1% (inactive) and 77.1% (inactive) and 107% (inactive) with SR leukemia; 11.8% (inactive) and -29% (active) and 41.3% (inactive) in the experiment with RPMI-8226 leukemia; 31.7% (inactive) and 2.65% (active) and 71.7% (inactive) in the experiment on OVCAR-8 ovarian; 49.9% (inactive) and 102% (inactive) in the experiment on OVCAR-5 ovarian; 78.1% (inactive) and 38.2% (inactive) and 93.3% (inactive) with OVCAR-4 ovarian; 74.6% (inactive) and 96.4% (inactive) in the experiment with SK-OV-3 ovarian. Besides, the growth was 56.5% (inactive) and 33.3% (inactive) and 73.7% (inactive) in the experiment on IGROV1 ovarian; 47.1% (inactive) and 11.6% (inactive) and 76.5% (inactive) with OVCAR-3 ovarian; 47.9% (inactive) and 53.5% (inactive) and 78.2% (inactive) in the experiment on HS 578T breast; 15.8% (inactive) and 10.8% (inactive) and 82.7% (inactive) with NCI/ADR-RES ovarian; 77.4% (inactive) and 52.2% (inactive) and 80.7% (inactive) with T-47D breast; 32.1% (inactive) and 77% (inactive) with BT-549 breast. Moreover, the growth was 51% (inactive) and 26.6% (inactive) and 92.5% (inactive) in the experiment on MDA-MB-435 melanoma; 15.7% (inactive) and 26.6% (inactive) and 83% (inactive) in the experiment on SW-620 colon; 73.1% (inactive) and 5.37% (active) and 69.8% (inactive) with MCF7 breast; 18.7% (inactive) and 11.8% (inactive) and 76.7% (inactive) with HCT-116 colon; 50% (inactive) and 23.1% (inactive) and 86% (inactive) in the experiment on HCC-2998 colon; 46.7% (inactive) and 21% (inactive) and 80.2% (inactive) in the experiment with KM12 colon.

For the origin of these results see PubChem BioAssay (NCI).
